KB-3-1 tox – qHTS assay for MDR1-selective chemotherapeutics: Primary screen using the parental adenocarcinoma cell KB-3-1. 400,000 compounds, 1.4% hits. AID 1347075, 2019. KB-3-1 viability, CellTiter-Glo ATP luminescence, 72 h. Potency, µM (titrated, usually from 46.1 µM), hits mostly cytotoxic; further: on the % scale 0 is the no-effect control and ±100 the full control effect; nearly all actives have a fitted effect of over 60% in size
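Cytotoxicity measured as CellTiter-Glo luminescence after 72 h at 37 C. Compound titrations were pinned onto drug-naive KB-3-1 parental adenocarcinoma cells grown in DMEM with 10% FBS, and normalized data fitted to concentration-response curves.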
KB-V1 cytotox – qHTS assay for MDR1-selective chemotherapeutics: Primary screen using the drug-selected MDR subline cells KB-V1. KB-V1 MDR cells viability, CellTiter-Glo, 72 h. Potency, µM (series often up to 46.1 µM), actives largely listed as cytotoxic. 400,000 compounds, 3.4% hits. AID 1347076, 2019; further: on the % scale 0 is the no-effect control and ±100 the full control effect; nearly all actives have a fitted effect of over 60% in size
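In this primary screen, KB-V1 cells overexpressing P-gp are incubated with library compounds (lowest to highest concentration) for 72 h at 37 degrees C before a luminescent ATP viability read.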
HT1080NT lethal – qHTS for induction of synthetic lethality in tumor cells producing 2HG: qHTS for the HT-1080-NT fibrosarcoma cell line; HT-1080-NT fibrosarcoma viability, CellTiter-Glo ATP luminescence, 48 h; Potency, µM (top dose mostly 46.1 µM), for inactives: top-dose activity, negative = less viability, most hits filed as cytotoxic; 360,000 compounds, 1.6% hits;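 further: NT is the 2HG producing partner of a matched IDH1 knockdown line; 0% = DMSO-treated cells and -100% = media-only wells without cells; nearly all actives have a fitted effect of over 55% in size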
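Compounds were tested in concentration-response format on HT-1080-NT cells for 48 hours at 37 degrees C. Cell viability came from CellTiter-Glo luminescence; curves were classified by r2, response magnitude and activity.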
SW480 rereplic – A quantitative high throughput screen for small molecules that induce DNA re-replication in SW480 colon adenocarcinoma cells | SW480 DNA re-replication, Hoechst DNA content imaging, 48 h | Potency, µM (doses to about 46.1 µM), for the others: top-dose re-replication activation, usual class: activators | 340,000 compounds, 1.8% hits | AID 624297, 2012; further: % of control where 0% means no effect; nearly all actives have a fitted effect of over 55% in size
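Hoechst fluorescence of nuclei (405 nm excitation, 500-530 nm emission) measured by plate-scanning imager after 48 hr compound exposure at 37 C; re-replication scored as increased number of nuclei with elevated intensity.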
HT1080 IDH1KD tx – qHTS for induction of synthetic lethality in tumor cells producing 2HG: qHTS for the HT-1080-IDH1KD cell line. AID 686971, 2013. Potency, µM (highest dose often 46.1 µM), inactives show at the top dose activity, negative = toxicity, most hits filed as cytotoxic. 360,000 compounds, 2% hits. HT-1080 IDH1 knockdown viability, ATP luminescence, 48 h;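 further: 0% = DMSO wells and -100% = cell-free medium wells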
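HT-1080-IDH1KD cells (IDH1 knocked down), 750/well in RPMI with 5% FBS, treated with compound 48 h at 37 degrees C. Viability by CellTiter-Glo luminescence, normalised to DMSO and no-cell wells; concentration-response curves classed.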
MCF10A rereplic – A quantitative high throughput screen for small molecules that induce DNA re-replication in MCF 10a normal breast cells; MCF 10A DNA re-replication, Hoechst nuclear intensity, 48 h; Potency, µM (highest dose often 46.1 µM), for inactives: at the highest dose activity, positive = re-replication, usual class: activators; 350,000 compounds, 2.9% hits; further: % of control where 0% means no effect; nearly all actives have a fitted effect of over 50% in size
An asterisk follows results filed as active; [ ] = dose if it differs, or a comment. Rows were chosen to be rich in hits. Some 7.9% of all compounds tested hit in one or more screens of this group. The call rests on the fitted dose curve; in most records, active means well fitted curve in the direction sought with a large enough effect; inconclusive means small, poorly fitted or top-dose-only effect, or another doubt; inactive means no such curve, though single readings can be large; an effect the other way counts as inactive or inconclusive. Potency means the concentration at half of the fitted maximal effect.

Results for COc1ccc(OCC(=O)Nc2ccccc2N2CCCCC2)cc1 ?
KB-3-1 tox: inconclusive; KB-V1 cytotox: inactive; HT1080NT lethal: 3.3µM*; SW480 rereplic: 12µM*; HT1080 IDH1KD tx: 4.1µM*; MCF10A rereplic: 3.3µM*

What do the screens show for `COc1ccc(CNC(=S)N/N=C/c2ccc(OC)c(OC)c2)cc1`?
KB-3-1 tox: inactive; KB-V1 cytotox: inactive; HT1080NT lethal: -9%; SW480 rereplic: 2%; HT1080 IDH1KD tx: inconclusive; MCF10A rereplic: 23%

Results for Cc1ccc(C)c(N2CCN(C(=O)CCc3nc(-c4ccccc4Br)no3)CC2)c1 ?
KB-3-1 tox: inactive; KB-V1 cytotox: inactive; HT1080NT lethal: -9%; SW480 rereplic: -4%; HT1080 IDH1KD tx: 1%; MCF10A rereplic: inconclusive

What do the screens show for `COc1cccc(CNC(=O)c2cc(C)nc3c2c(C)nn3-c2cccc(F)c2)c1`?
KB-3-1 tox: inactive; KB-V1 cytotox: inactive

Results for COc1ccc(S(=O)(=O)Oc2ccc3ccccc3c2)cc1 ?
KB-3-1 tox: inconclusive; KB-V1 cytotox: 16µM*; HT1080NT lethal: -21%; SW480 rereplic: inconclusive; HT1080 IDH1KD tx: -6%; MCF10A rereplic: inconclusive

How did CCCCCCCCCCCCCCCC[N+](C)(C)CCN(Cc1ccc(OC)cc1)c1ncccn1 do in these assays?
KB-3-1 tox: inconclusive; KB-V1 cytotox: inactive; HT1080NT lethal: 16µM*; SW480 rereplic: 0%; HT1080 IDH1KD tx: 18µM*; MCF10A rereplic: inconclusive

Results for NS(=O)(=O)OCCCCCc1ccccc1 ?
KB-3-1 tox: inactive; KB-V1 cytotox: inactive; HT1080NT lethal: -1%; SW480 rereplic: -4%; HT1080 IDH1KD tx: 2%; MCF10A rereplic: 2%

How did N=c1c(S(=O)(=O)c2ccccc2)cc2c(=O)n3ccccc3nc2n1CCCN1CCOCC1 do in these assays?
KB-3-1 tox: inactive; KB-V1 cytotox: inactive; HT1080NT lethal: 0%; SW480 rereplic: inconclusive; HT1080 IDH1KD tx: 3%; MCF10A rereplic: -11%

How did COC(=O)[C@]12CCCCC=C1N(Cc1ccc3c(c1)OCO3)C(=O)[C@H](CC(=O)NCCCCc1ccccc1)C2 do in these assays?
KB-3-1 tox: inactive; KB-V1 cytotox: 16µM*; HT1080NT lethal: inconclusive; HT1080 IDH1KD tx: inconclusive

How did COc1ccc(CC(=O)Nc2ccc(OC)nc2)cc1 do in these assays?
KB-3-1 tox: inactive; KB-V1 cytotox: inactive; HT1080NT lethal: 17%; SW480 rereplic: 6%; HT1080 IDH1KD tx: 16%; MCF10A rereplic: -3%

What do the screens show for `Cn1c(=O)[nH]c(=O)c2c1nc(N1CCCC1)n2CCCSc1nnnn1-c1ccccc1`?
KB-3-1 tox: inactive; KB-V1 cytotox: 6.5µM*; HT1080NT lethal: -2%; SW480 rereplic: 9%; HT1080 IDH1KD tx: 0%; MCF10A rereplic: inconclusive

What do the screens show for `COc1ccc(C2(c3ccc(OC)cc3)NC(=O)N(CC(=O)NC3CCS(=O)(=O)C3)C2=O)cc1` (configuration not stated)?
KB-3-1 tox: inactive; KB-V1 cytotox: inactive; HT1080NT lethal: 5%[9.24 µM]; SW480 rereplic: -20%; HT1080 IDH1KD tx: 2%; MCF10A rereplic: -4%

How did COc1cccc(-c2cc(NC=O)c3ncc(-c4cccc(C(=O)NCCN(C)C)c4)n3c2)c1 do in these assays?
KB-3-1 tox: inactive; KB-V1 cytotox: inactive; HT1080NT lethal: 23µM*; HT1080 IDH1KD tx: 21µM*

How did COCCn1c(SCC(=O)NCCCN2CCCC2=O)nc2sc3c(c2c1=O)CCCC3 do in these assays?
KB-3-1 tox: inactive; KB-V1 cytotox: 21µM*; HT1080NT lethal: -3%; SW480 rereplic: -1%; HT1080 IDH1KD tx: 0%; MCF10A rereplic: 5%

What do the screens show for `Cn1cc(C(=O)c2cccc(Cl)c2)cc1C#N`?
KB-3-1 tox: inactive; KB-V1 cytotox: inactive; HT1080NT lethal: -3%; SW480 rereplic: 1%; HT1080 IDH1KD tx: 9%; MCF10A rereplic: 22%

How did CCOc1cc(/C=N/NC(=O)c2nn(C)cc2Br)ccc1OCc1ccccc1 do in these assays?
KB-3-1 tox: inactive; KB-V1 cytotox: 16µM*; HT1080NT lethal: -1%; SW480 rereplic: -1%; HT1080 IDH1KD tx: 10%; MCF10A rereplic: 17%

Results for CC1(C)N=C(N)N=C(N)N1c1cccc(C#N)c1 ?
KB-3-1 tox: 16µM*; KB-V1 cytotox: inactive; HT1080NT lethal: inconclusive; SW480 rereplic: inconclusive; HT1080 IDH1KD tx: 0.23µM*; MCF10A rereplic: 15%

Results for Cc1cccc(C(=O)NCc2ccc(S(N)(=O)=O)cc2)c1[N+](=O)[O-] ?
KB-3-1 tox: inactive; KB-V1 cytotox: inactive; HT1080NT lethal: -2%; SW480 rereplic: -7%; HT1080 IDH1KD tx: 0%; MCF10A rereplic: -4%

How did CC(C)CC(=O)N1CCN(Cc2ccc(Cl)cc2)CC1 do in these assays?
KB-3-1 tox: inactive; KB-V1 cytotox: inactive; HT1080NT lethal: 7%; SW480 rereplic: -6%; HT1080 IDH1KD tx: 15%; MCF10A rereplic: inconclusive

Results for CCc1nc(NCc2ccc3c(c2)OCO3)c2oc3ccccc3c2n1 ?
KB-3-1 tox: inconclusive; KB-V1 cytotox: 16µM*; HT1080NT lethal: -7%; SW480 rereplic: 3%; HT1080 IDH1KD tx: -12%; MCF10A rereplic: inconclusive

What do the screens show for `COc1ccc(-c2oc3cc(O)c(OC)c(O)c3c(=O)c2OC)cc1O`?
KB-3-1 tox: 0.82µM*; KB-V1 cytotox: 0.65µM*; HT1080NT lethal: 0.41µM*; SW480 rereplic: inconclusive; HT1080 IDH1KD tx: 0.58µM*; MCF10A rereplic: inconclusive

Results for Cc1nnc2c(N3CCN(c4ccccc4F)CC3)nc3ccc(C(=O)c4ccccc4)cc3n12 ?
KB-3-1 tox: inactive; KB-V1 cytotox: inactive

How did COC(=O)c1ccc(C(NC(=O)OCc2ccccc2)/C(F)=C/[C@@H](C)C(=O)NCc2ccc(-c3ccccc3)cc2)cc1 (some centres not stated) do in these assays?
KB-3-1 tox: inactive; KB-V1 cytotox: inactive; HT1080NT lethal: -9%; SW480 rereplic: 0%; HT1080 IDH1KD tx: 9%; MCF10A rereplic: inconclusive
